In PubChem BioAssay:
Calls of active or inactive are those of the source. Unless noted, how the calls were made is not given here.

Tests used:
[1] = anti-His antibody binders, primary screen, artefact control for SMM control protein annotation, biochemical, small-molecule microarray, 635 nm fluorescence (AID 1128); details: anti-His Alexa647 antibody binding, higher = more signal;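 further: score merges feature fluorescence with signal-to-noise for each printed compound spot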
[2] = tested on: Human papillomavirus type 1a E7 protein (residues 1-88); test: HPV1a E7 small-molecule binders, primary screen, biochemical, small-molecule microarray, residues 1-88, 635 nm (AID 1129); details: small-molecule microarray binding, fluorescence 635 nm; higher = more signal
[3] = molecular target: Focal adhesion kinase 1 (Homo sapiens) (UniProt Q05397); test: small-molecule microarray binders of FAK, primary screen, biochemical, 635/667 nm fluorescence, BSA, DTT (AID 1130); details: PTK2 binding, 635 nm fluorescence, higher = more signal;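 further: composite of spot emission at 667 nm and signal to noise over triplicate slides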
Chain of Focal adhesion kinase 1 (Homo sapiens) (Q05397 whole entry, looked up): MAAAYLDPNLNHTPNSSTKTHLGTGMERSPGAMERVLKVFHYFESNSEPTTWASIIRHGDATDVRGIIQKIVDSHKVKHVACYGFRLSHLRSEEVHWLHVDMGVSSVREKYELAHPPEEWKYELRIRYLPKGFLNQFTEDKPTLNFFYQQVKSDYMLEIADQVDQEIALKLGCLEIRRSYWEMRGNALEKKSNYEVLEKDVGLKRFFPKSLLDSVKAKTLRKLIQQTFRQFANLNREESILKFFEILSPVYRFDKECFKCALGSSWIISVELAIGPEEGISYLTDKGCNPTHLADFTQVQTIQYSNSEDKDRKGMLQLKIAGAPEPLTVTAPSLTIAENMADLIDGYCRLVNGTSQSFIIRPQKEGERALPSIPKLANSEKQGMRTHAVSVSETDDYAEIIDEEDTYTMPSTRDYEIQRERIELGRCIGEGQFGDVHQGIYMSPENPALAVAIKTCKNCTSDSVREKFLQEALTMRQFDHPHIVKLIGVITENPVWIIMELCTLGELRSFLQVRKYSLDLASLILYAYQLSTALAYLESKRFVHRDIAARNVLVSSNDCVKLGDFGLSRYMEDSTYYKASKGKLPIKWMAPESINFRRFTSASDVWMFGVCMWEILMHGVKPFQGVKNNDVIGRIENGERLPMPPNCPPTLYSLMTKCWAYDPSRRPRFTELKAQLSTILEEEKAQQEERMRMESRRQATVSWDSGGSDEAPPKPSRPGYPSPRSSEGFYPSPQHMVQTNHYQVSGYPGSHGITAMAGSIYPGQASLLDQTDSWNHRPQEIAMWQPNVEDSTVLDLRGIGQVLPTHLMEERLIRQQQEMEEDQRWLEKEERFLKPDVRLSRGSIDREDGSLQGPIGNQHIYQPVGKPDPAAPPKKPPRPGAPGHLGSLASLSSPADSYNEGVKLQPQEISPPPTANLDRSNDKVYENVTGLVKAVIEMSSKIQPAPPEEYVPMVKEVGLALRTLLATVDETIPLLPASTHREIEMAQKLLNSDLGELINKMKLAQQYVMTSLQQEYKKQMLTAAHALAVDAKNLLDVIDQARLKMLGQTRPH

[4] = tested on: Fibrinogen (Alexa647-labelled); test: fibrinogen binders on compound microarrays, profiling panel, artefact control for SMM control-protein annotation, biochemical, small-molecule microarray, 635/667 nm fluorescence (AID 1131); details: fibrinogen-A647 binding fluorescence, higher = more signal;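 further: z-score merges 667 nm fluorescence with per-spot signal-to-noise over triplicate slides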
[5] = molecular target: Follistatin (Homo sapiens) (UniProt P19883); test: follistatin binders on small-molecule microarrays, primary screen, biochemical, small-molecule microarray, 635/667 nm fluorescence (AID 1132); details: FST binding, 635 nm fluorescence, higher = more signal
Chain of Follistatin (Homo sapiens) (P19883 whole entry, looked up): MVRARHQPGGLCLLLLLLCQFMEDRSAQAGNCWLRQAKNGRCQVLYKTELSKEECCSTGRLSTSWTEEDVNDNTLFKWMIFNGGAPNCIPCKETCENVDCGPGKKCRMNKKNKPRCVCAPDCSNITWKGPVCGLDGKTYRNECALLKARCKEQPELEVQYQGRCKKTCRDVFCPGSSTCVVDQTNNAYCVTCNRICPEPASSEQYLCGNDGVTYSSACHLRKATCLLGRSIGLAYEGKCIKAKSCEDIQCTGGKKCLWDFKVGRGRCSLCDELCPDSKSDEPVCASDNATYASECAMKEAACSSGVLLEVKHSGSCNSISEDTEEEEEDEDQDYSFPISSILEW

[6] = molecular target: Fibroblast growth factor 2 (Homo sapiens) (UniProt P09038); test: FGF2 binders on small-molecule microarrays, primary screen, biochemical, small-molecule microarray, 635/667 nm fluorescence (AID 1133); details: small-molecule microarray binding, FGF2, fluorescence 635/667; higher = more signal
Chain of Fibroblast growth factor 2 (Homo sapiens) (P09038 whole entry, looked up): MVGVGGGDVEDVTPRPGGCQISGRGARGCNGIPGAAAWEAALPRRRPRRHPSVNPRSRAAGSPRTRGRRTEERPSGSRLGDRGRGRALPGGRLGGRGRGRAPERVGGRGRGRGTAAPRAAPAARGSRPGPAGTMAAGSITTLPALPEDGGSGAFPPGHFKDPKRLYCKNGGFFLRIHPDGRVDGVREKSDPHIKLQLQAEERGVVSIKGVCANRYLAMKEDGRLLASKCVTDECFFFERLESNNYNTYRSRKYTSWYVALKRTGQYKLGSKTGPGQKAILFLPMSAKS

[7] = mitochondrial membrane potential change in A549 cells, profiling panel, cell-based, JC-1 fluorescence, basal, 24 h, 100 nL (AID 1138); details: higher = more signal;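 further: A549 lung adenocarcinoma cells under basal conditions with no added stimulus; test concentration not given here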
Lefty1 = Lefty1 binders on small-molecule microarrays, primary screen, biochemical, small-molecule microarray, 635/667 nm fluorescence (AID 1139); details: small-molecule microarray binding, fluorescence 635/667; higher = more signal
[8] = tested on: wheat germ agglutinin (Triticum aestivum), Alexa647-labelled; test: wheat germ agglutinin binders on compound microarrays, profiling panel, artefact control for SMM control-protein annotation, biochemical, small-molecule microarray, 635/667 nm fluorescence (AID 1140); details: WGA-A647 binding, 635 nm fluorescence, higher = more signal;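 further: score merges 667 nm feature emission with signal to noise over triplicate slides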
[9] = molecular target: Luciferin 4-monooxygenase (Photinus pyralis) (UniProt P08659); test: firefly luciferase enzyme inhibitors, primary screen, biochemical, luminescence, purified enzyme, 2006 set (AID 1141); details: SteadyGlo luminescence, 30 min, higher = more signal, called active from +8 up or from −8 down;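 further: cell-free assay with purified firefly luciferase at 100 ng per well in PBS; test concentration not given here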
Chain of Luciferin 4-monooxygenase (Photinus pyralis) (P08659 whole entry, looked up): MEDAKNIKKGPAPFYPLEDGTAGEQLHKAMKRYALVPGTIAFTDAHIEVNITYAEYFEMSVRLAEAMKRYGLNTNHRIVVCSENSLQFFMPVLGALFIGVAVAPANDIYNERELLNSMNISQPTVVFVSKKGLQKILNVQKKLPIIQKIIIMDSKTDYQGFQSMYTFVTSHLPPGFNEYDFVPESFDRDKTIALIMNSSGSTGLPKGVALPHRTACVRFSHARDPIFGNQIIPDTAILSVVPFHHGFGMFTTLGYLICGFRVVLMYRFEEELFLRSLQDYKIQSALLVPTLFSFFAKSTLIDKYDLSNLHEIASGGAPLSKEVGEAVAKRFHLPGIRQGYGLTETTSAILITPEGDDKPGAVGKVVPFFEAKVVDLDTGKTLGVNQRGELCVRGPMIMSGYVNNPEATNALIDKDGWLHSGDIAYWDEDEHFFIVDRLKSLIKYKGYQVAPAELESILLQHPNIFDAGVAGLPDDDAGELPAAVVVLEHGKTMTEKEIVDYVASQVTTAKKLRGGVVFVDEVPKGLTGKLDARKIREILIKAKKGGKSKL

[10] = tested on: Wnt5a (protein binding on small-molecule microarray); test: Wnt5a binders on small-molecule microarray, primary screen, biophysical, 635/667 nm fluorescence (AID 1142); details: 635 nm fluorescence, higher = more signal;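 further: fluorescence read at 667 nm with signal to noise per printed feature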
[11] = cell viability in Huh7 cells, primary screen, cytotoxicity control for HCV replication inhibitor project, CellTiter-Glo luminescence, basal, 48 h (AID 1143); details: Huh7 HCV replicon, higher = more signal, called active from +8 up or from −8 down;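 further: Huh7 hepatoma cells carrying a hepatitis C replication reporter with no stimulus; test concentration not given here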
[12] = P. aeruginosa biofilm formation inhibitors, primary screen, PAO1 strain, BacTiter-Glo luminescence, LB-PBS (AID 1144); details: 12 h, higher = more signal
[13] = CREB reporter modulators without forskolin, primary screen, cell-based, PC12, CRE-LacZ reporter, unstimulated (AID 1145); details: no forskolin, luminescence, 4.5 h, higher = more signal, called active from +8 up or from −8 down
[14] = CREB reporter modulators under forskolin, primary screen, cell-based, PC12, CRE-LacZ reporter, forskolin-stimulated (AID 1146); details: luminescence, 4.5 h, higher = more signal, called active from +8 up or from −8 down;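 further: PC12 cells with 6xCRE LacZ reporter stimulated by forskolin 10 µM; beta-galactosidase reporter signal reflecting CREB driven transcription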
[15] = molecular target: Streptavidin (Streptomyces avidinii) (UniProt P22629); test: streptavidin binders on small-molecule microarray, primary screen, artefact control for SMM compound annotation, biophysical, 635/667 nm fluorescence (AID 1147); details: streptavidin binding, higher = more signal;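 further: signal reflects streptavidin binding to arrayed compounds as a control protein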
Chain of Streptavidin (Streptomyces avidinii) (P22629 whole entry, looked up): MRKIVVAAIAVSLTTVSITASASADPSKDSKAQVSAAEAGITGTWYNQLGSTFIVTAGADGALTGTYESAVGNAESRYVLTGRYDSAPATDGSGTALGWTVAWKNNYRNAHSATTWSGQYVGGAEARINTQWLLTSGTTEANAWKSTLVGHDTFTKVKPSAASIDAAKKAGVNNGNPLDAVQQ

[16] = small-molecule binders of probe aInhba, primary screen, biochemical, small-molecule microarray, 635/667 nm fluorescence (AID 1148); details: higher = more signal;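 further: score merges 667nm spot fluorescence with signal-to-noise for antibody binding to printed compounds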
Torsin-1A (Homo sapiens) [17] = molecular target: Torsin-1A (Homo sapiens) (UniProt O14656); test: torsin A binders from cell lysate, primary screen, small-molecule microarray, wild-type, 635/667 nm (AID 1149); details: COS7 hTOR1A-WT lysate, 635 nm fluorescence, higher = more signal
Chain of Torsin-1A (Homo sapiens) (O14656 whole entry, looked up): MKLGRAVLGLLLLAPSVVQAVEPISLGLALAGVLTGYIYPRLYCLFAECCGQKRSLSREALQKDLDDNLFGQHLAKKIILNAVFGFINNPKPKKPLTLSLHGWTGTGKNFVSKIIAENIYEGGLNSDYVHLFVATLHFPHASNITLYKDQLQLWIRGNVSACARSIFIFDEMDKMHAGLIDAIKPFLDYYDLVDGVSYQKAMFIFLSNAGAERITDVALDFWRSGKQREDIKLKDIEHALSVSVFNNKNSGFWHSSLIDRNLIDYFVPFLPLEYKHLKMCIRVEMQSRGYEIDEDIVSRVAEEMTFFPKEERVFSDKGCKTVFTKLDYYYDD

Torsin-1A (Homo sapiens) [18] = molecular target: Torsin-1A (Homo sapiens) (UniProt O14656); test: small-molecule binders of mutant TOR1A in lysate, primary screen, cell lysate, small-molecule microarray, COS7 lysate, 635/667 nm fluorescence (AID 1150); details: COS7 hTOR1A mutant lysate, 635 nm fluorescence, higher = more signal;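 further: score pools 667 nm emission and signal to noise measuring lysate protein binding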
[19] = tested on: Sonic hedgehog protein (Shh); test: small-molecule binders of Shh protein, primary screen, biochemical, small-molecule microarray, 635/667 nm fluorescence (AID 1151); details: small-molecule microarray binding, 635 nm fluorescence; higher = more signal;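 further: Shh protein binding to compounds spotted on small-molecule microarray slides; score combines spot fluorescence intensity with signal-to-noise across triplicate slides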

SMILES	composite z-score [1]	composite z-score [2]	composite z-score [3]	composite z-score [4]	composite z-score [5]	composite z-score [6]	z-score [7]	composite z-score (Lefty1)	composite z-score [8]	z-score [9]	composite z-score [10]	z-score [11]	z-score [12]	z-score [13]	z-score [14]	composite z-score [15]	composite z-score [16]	composite z-score (Torsin-1A (Homo sapiens) [17])	composite z-score (Torsin-1A (Homo sapiens) [18])	composite z-score [19]
NCCCC[C@@H]1NC(=O)[C@H]2C[C@@H](C(=O)O)[C@@H](c3cccc(OCCO)c3)N2C1=O	3	1.26	0.188	0.577	1.41	1.69	-1.44	1.64	1.44	-1.08 (inactive)	0.424	0.0458 (inactive)	-0.0686 (inactive)	-0.943 (inactive)	0.963 (inactive)	1.99	0.15	1.18	1.7	1.85
[N-]=[N+]=NCc1ccccc1C[C@]1(C(=O)NCc2ccccc2)N=C(c2ccc(OCCCO)cc2)O[C@H]1c1ccccc1CN=[N+]=[N-]	1.75	0.986	0.586	0.91	0.821	-0.31	0.064	-0.503	0.328	-1.16 (inactive)	0.477	-4.58 (inactive)	-0.333 (inactive)	1.27 (inactive)	-1.73 (inactive)	0.208	0.237	0.135	0.623	-0.603
C[C@H]1NC(=O)C([C@@H](C)OCc2ccccc2)NC(=O)[C@@]23C(=O)N[C@@H](Cc4ccccc4)C2[C@H](C)[C@@]2(C)O[C@H]2C3/C=C/C/C=C\CNC1=O (stereo not given in full)	0.296	-0.728	-0.235	-0.394	0.425	0.545	0.919	0.459	-0.682	-1.02 (inactive)	0.0077	-1.16 (inactive)	1.3 (inactive)	4.12 (inactive)	-0.836 (inactive)	-0.556	-0.179	0.378	0.352	0.551
O=C1c2ccccc2[C@@]2(Cc3ccccc3N(Cc3ccccc3)C2=O)[C@H](c2ccc(CO)cc2)N1Cc1ccccc1	-1.16	-1.58	-0.667	-0.936	-1	-1.01	0.0926	-1.09	0.168	0.407 (inactive)	-0.201	0.579 (inactive)	-0.124 (inactive)	0.0279 (inactive)	0.806 (inactive)	-0.0807	-0.176	-0.953	-0.773	-0.907
CC=CC(O)C1C=CC2C(=O)N(C)C(=O)C2N1NC(=O)OC(C)(C)C (stereo not given)	0.831	0.347	-0.116	0.516	0.767	0.812	-0.559	0.0938	0.838	-0.645 (inactive)	0.155	0.477 (inactive)	0.433 (inactive)	1.01 (inactive)	0.742 (inactive)	0.32	0.038	0.831	0.229	0.0729
CCCCC(O)C1C=CC2C(=O)NC(=O)C2N1Nc1ccccn1 (stereo not given)	1.12	0.0748	0.205	-0.796	-0.117	0.256	-0.0561	-0.0094	0.135	-0.407 (inactive)	-0.0034	0.294 (inactive)	-0.314 (inactive)	-0.133 (inactive)	0.438 (inactive)	0.0033	0.0225	0.477	0.203	-0.432
CC(C)(C)OC(=O)CC[C@]1(C(N)=O)N=C(c2ccc(OCCCO)cc2)O[C@H]1c1ccccc1CN=[N+]=[N-]	3.93	1.15	0.291	0.878	0.421	1.44	0.187	-0.512	0.668	-4.65 (inactive)	0.602	0.268 (inactive)	0.201 (inactive)	1.04 (inactive)	-0.671 (inactive)	2	0.355	1.57	1.1	-0.336
CN1C(=O)C2C=CC(C(O)c3ccc(-c4ccccc4)s3)N(Nc3ccccc3)C2C1=O (stereo not given)	1.33	1.19	0.283	0.96	1.12	-0.0002	0.5	-0.304	1.07	0.17 (inactive)	-0.24	0.809 (inactive)	-0.46 (inactive)	0.429 (inactive)	-0.666 (inactive)	2.23	0.395	0.0922	0.271	-0.212
CN(C)CCCCNC(=O)[C@H]1C[C@H]2C(=O)N[C@@H](Cc3ccccc3)C(=O)N2[C@H]1c1cccc(OCCO)c1	0.807	-0.562	-0.0598	-0.205	1.21	0.694	-0.0938	0.365	-0.0282	0.801 (inactive)	-0.113	-0.307 (inactive)	-0.584 (inactive)	-1.07 (inactive)	-1.16 (inactive)	-0.203	-0.128	-0.163	0.59	0.878
